± gives the standard deviation of the averaged measurements.

This note sets out measurements from the supplement of paper PMC11628255, “Interference of metal ions on the bioluminescent signal of firefly, Renilla, and NanoLuc luciferases in high-throughput screening assays” (Frontiers in Chemistry, 2024).

The assay relates to firefly luciferase (FLuc). Kind of assay: residual bioluminescent signal relative to negative control without GSH; higher = less interference (more residual luciferase signal). As to conditions: screening conditions buffer. The protocol: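 Selected metal salts at 3-4 concentrations tested on purified FLuc, NLuc or RLuc in screening buffer with 0, 0.2 or 2 mM glutathione added; 10 min enzyme pre-incubation at RT, luminescence 10 min after substrate. Signal normalised to negative control without GSH (% N_VALUE); triplicate wells.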

[1] abbreviates: metal salt concentration 1 mM, glutathione 0 mM.
[2] abbreviates: metal salt concentration 1 mM, glutathione 0.2 mM.
Where [3] appears, read: metal salt concentration 1 mM, glutathione 2 mM.

Take `[Cl][Fe]([Cl])[Cl]` [iron(III) chloride]: the residual bioluminescent signal by setting is: (metal salt concentration 0.0001 mM, glutathione 0 mM) 89.7 ± 5%; (metal salt concentration 0.0001 mM, glutathione 0.2 mM) 66.3 ± 5.5%; (metal salt concentration 0.0001 mM, glutathione 2 mM) 0.338 ± 0.22%; (metal salt concentration 0.0047 mM, glutathione 0 mM) 51.2 ± 3.8%; (metal salt concentration 0.0047 mM, glutathione 0.2 mM) 36.4 ± 2.5%; (metal salt concentration 0.0047 mM, glutathione 2 mM) 0.483 ± 0.17%. The residual bioluminescent signal is, setting by setting: (metal salt concentration 0.02 mM, glutathione 0 mM) 1.11 ± 0.084%; (metal salt concentration 0.02 mM, glutathione 0.2 mM) 0.87 ± 0.14%; (metal salt concentration 0.02 mM, glutathione 2 mM) 0.725 ± 0.43%; under setting [1], 1.06 ± 0.36%; under setting [2], 0.628 ± 0.47%; under setting [3], 0.29 ± 0.14%.

For `[Cl][Fe][Cl]` [iron(II) chloride], the residual bioluminescent signal amounted to 98.6 ± 7.2% (metal salt concentration 0.2 mM, glutathione 0 mM); 85.2 ± 7.9% (metal salt concentration 0.2 mM, glutathione 0.2 mM); 0.483 ± 0.3% (metal salt concentration 0.2 mM, glutathione 2 mM); 2.17 ± 0.52% (metal salt concentration 0.26 mM, glutathione 0 mM); 0.87 ± 0.25% (metal salt concentration 0.26 mM, glutathione 0.2 mM); 0.387 ± 0.3% (metal salt concentration 0.26 mM, glutathione 2 mM). The residual bioluminescent signal turned out to be 0.58 ± 0.29% under setting [1], 0.556 ± 0.31% under setting [2] and 0.531 ± 0.22% under setting [3].
